# Source: the supplement of paper PMC12632987
# T1: USP38, Q8NB14
# T1 chain: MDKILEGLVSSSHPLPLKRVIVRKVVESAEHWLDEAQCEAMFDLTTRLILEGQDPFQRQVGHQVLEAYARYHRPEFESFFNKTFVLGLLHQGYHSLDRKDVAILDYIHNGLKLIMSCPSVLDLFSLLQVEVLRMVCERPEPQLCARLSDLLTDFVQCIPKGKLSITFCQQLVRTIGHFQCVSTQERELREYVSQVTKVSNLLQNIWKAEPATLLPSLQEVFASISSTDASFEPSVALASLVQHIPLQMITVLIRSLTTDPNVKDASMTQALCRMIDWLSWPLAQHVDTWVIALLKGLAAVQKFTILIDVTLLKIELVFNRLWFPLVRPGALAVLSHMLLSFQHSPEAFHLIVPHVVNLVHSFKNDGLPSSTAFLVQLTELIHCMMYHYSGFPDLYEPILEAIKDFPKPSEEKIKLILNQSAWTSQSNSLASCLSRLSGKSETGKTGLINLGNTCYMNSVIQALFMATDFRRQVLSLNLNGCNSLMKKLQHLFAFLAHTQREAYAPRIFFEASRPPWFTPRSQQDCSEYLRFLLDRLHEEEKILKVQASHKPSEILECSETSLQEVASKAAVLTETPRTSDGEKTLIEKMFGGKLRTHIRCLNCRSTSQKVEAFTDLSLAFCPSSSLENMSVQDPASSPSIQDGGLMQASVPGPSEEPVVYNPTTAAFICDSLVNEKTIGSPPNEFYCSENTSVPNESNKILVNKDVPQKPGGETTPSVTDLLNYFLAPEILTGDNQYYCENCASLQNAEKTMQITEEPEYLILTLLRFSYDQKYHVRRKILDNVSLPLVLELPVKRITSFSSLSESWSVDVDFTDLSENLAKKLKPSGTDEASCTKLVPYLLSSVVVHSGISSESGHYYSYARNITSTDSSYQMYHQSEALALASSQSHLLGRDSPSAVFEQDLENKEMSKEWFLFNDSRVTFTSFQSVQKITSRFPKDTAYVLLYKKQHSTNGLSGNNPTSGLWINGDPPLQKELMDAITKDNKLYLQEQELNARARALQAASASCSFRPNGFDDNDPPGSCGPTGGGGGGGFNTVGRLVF
# Molecular target: T1, USP38, Q8NB14
# Assay: median log2 fold change of GCK-ALFA target abundance (FLAG IP / Myc IP barcode read proportion) (log2 ratio); each designed protein is fused to an ALFA-tag nanobody in HEK293 cells to bring the named protein to FLAG-tagged glucokinase (GCK); Myc marks an untargeted standard; higher = target protein stabilised (more abundant)
# Conditions: target protein: 3xFLAG-MCP-GCK-ALFA reporter; HEK293 landing pad (RPLP)
# How it was run: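 Sequencing of reverse-transcribed, amplified circular RNA barcodes from anti-FLAG and anti-Myc immunoprecipitates provided the readout for an ALFA-nanobody-fused binder library recombined into HEK293 landing-pad cells. Those cells were induced with 2 μg mL^−1 doxycycline, transfected with a plasmid expressing a FLAG-tagged target and a Myc-tagged standard, and lysed after 48 h. Target abundance is the per-binder median log2 ratio of FLAG to Myc barcode read proportions. Only barcodes at a proportion of ≥10^−7 in both replicates and binders with ≥3 barcodes per replicate were kept, with a 10^−6 pseudocount added before the two replicates were pooled.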
row,Binder,median log2 fold change
1,usp_38_diff_out_4_12_555 (protein) SAEEEKEKLEKLKEELKKKSEELKELADKLLAEVKEKKDRATYKKAEEELNKKLTELAELTLETLEATDDDEELEEILKLTDETFTYVSEKAAEMREIMK,0.0256
2,usp_38_diff_out_4_12_562 (protein) SMEEKEKKVKEALEEMKKLSEEAKEKAKKAAEEAKKTGNLAEFNKKMNELINKLTEKTLEVLEKLAELGDEESIEEVLKITSETFTYISQLAAEVKKAAA,-0.588
3,usp_38_diff_out_4_12_551 (protein) SAEERRRKREEALERLRRLAEEATREAERLKKEVEEKKDEATLEEALKRANELITELSEATLEALELAENLEEVEEVLRLAEPAFDALAELRVKIEEARK,-0.341
4,usp_38_diff_out_4_12_559 (protein) AEEEHKEALEKAKEELKKLSEETIKLAKELLEKVKKEKSRATLKEANEKLNKKITELAEATLKALELAETDEELQEILDLWDKTSTEISRLAKEMREILK,-0.371
5,usp_38_diff_out_4_12_558 (protein) SEEERKKKREEALKELKKLSEDAKATADKLLAEVKKKKDKATLKAANATLNDLLTKLAEKTLEALELAENDEELEEILKIYDDTATYITTKAAEMKAVLK,0.037
6,usp_38_diff_out_4_12_557 (protein) AEEEREREFKRKREELKRLSEETKERADKLLEEVKKKKDKATLKEATKKLNEDLTKLAELTLETLELAETDEEVQEILDLFDDTATYVSEKAAEMKEILK,-0.616
7,usp_38_diff_out_4_99_564 (protein) MKEEMVKKVKELKKEAEELLKKAKEAFKLSHEERKKVAEELSKELDELAKELGKIYFEARDTGDKELIKAVNKEADEFVKAYNEAAKELNLLRHEVLEEE,-0.19
8,usp_38_diff_out_4_126_550 (protein) SMKEELEKKLEEAKKLAEEALKAAARLVELAATDPSKVAEARAELDALIAAFTKAANEALKLARKDGKYKEEVTKEIDKLTDEVVEAEGKAVEAVAEALA,0.0827
9,usp_38_diff_out_4_126_548 (protein) SREEEFEKLKEEANKKMKEAKELLEKAKKLLDKDKEEALKYLDEAAEKLGEASKLLRKMREVAKGDEELRKEYKELLEKLNELVDEYTKVATEIYLALAE,0.358
10,usp_38_diff_out_4_12_553 (protein) AAEERQKALEKALAEMQKLHEETVKKLKELLEELKKTKKEEILKEAEKLANDALTKLAELTTKALELAETPEEQQAILDLYAQQVTEIVTLMQEAKEAMK,0.201
11,usp_38_diff_out_4_12_556 (protein) SPEEEEEARERALRELEERSRRLREEAERLLARVKETRDEATYKEANERLNKGLTELAELTLRTLELTDDDEELERILRLTDETFRYVSEKAAEMRELMK,-0.146
12,usp_38_diff_out_4_12_561 (protein) SEEERKKIAEEALEEMEKKSKEVKEKAKKAKEEAIKTKDLAAFNKKMNELIKELTDLTLEKLEKLAEIGDDETIEEILRIAGETFKELSKLAKEVKEAAK,-0.892
13,usp_38_diff_out_4_12_552 (protein) AEEERRKELEELLREMEELTEETVARMKELLKELKETKDEEVYEELLKLAEEALTRLAELTTRALELAETDEELEEILRRYSEAVDEIVALMQEARKAMK,-0.539
14,usp_38_diff_out_4_126_549 (protein) DREKQAEELEKKLEEALKKAKEYLKKAKELLDKDKEETLKALDKSWEALGKASELLRELRRIAIDDPELRERYKKLLEEANKLVDEFTKAAEEIYLKLSE,-1.05
15,usp_38_diff_out_4_12_560 (protein) AEEEHKKKLEEAKKELEKLSEELKELADKKLEEVKEKKDKATLKEAEKEINEKITELAEKTLKALELAETDEDLQKILDLYDDTATYVSEKAAEMREILK,-0.0183
16,usp_38_diff_out_4_12_554 (protein) SAEERRRRFEEALREMERLHRETIEKLEELKEELKKTKDEKVLEEAEKLANEALSRLAELTTRALEEAENDEEVQEILDLYSRHVDEIVTLMNEMKKIMK,0.0829
